TRHR PAM – allosterically enhances the human TRH receptor; TRHR cells, fluo-8 calcium fluorescence, EC20 TRH enhancement; 360,000 compounds, 0.66% hits; P34981; enhancement, % at 2 µM; in the data active = enhancement above about 30%
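TRHR-expressing cells loaded with fluo-8 calcium dye were read kinetically (ex 480/em 530) during compound addition, then stimulated with an EC20 of TRH (10 nM final). Enhancement of the Gq-mediated intracellular calcium response was scored.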
D1 antag – blocks dopamine activation of the human D1 receptor | P21728 | HEK293 TREx D1 cells, calcium flux, dopamine EC80; stronger effect = lower value | activity change, negative = inhibition, % at 10 µM | 360,000 compounds, 3.2% hits | AID 504652; in the data active = activity change below about -30%
Target sequence (P21728 whole entry, looked up): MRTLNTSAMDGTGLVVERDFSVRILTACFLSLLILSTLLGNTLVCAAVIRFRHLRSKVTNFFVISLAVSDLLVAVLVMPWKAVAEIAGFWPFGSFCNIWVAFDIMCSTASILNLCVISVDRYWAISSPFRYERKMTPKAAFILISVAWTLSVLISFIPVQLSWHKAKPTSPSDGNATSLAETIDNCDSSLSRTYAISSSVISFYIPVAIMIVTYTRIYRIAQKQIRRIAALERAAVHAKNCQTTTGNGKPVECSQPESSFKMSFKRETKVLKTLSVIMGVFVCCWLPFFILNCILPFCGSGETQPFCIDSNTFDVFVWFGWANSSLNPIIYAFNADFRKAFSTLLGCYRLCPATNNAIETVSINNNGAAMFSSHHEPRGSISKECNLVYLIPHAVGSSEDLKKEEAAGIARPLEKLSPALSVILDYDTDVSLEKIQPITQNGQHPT
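After overnight tetracycline induction at 30 C, force-coupled D1 HEK293 cells took up a no-wash calcium dye at room temperature. Compounds were added and monitored 180 s, and the response to EC80 dopamine was then recorded.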
TRHR ag – agonists of human TRH receptor | activation, % at 2 µM | TRHR cells, calcium flux fluo-8, FDSS agonist mode | 360,000 compounds, 0.18% hits | AID 493084
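TRHR-expressing cells, plated overnight in medium with 10% serum, were loaded with fluo-8 calcium dye at room temperature. After a 10 s baseline, library compound was pin-added and calcium release was recorded kinetically (ex 480/em 530) as agonist response.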
D1 agonist – activates the human D1 dopamine receptor; P21728; HEK293 T-REx D1 cells, calcium flux, agonist mode; activation, % at 2 µM; 360,000 compounds, 1% hits; AID 504660
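Tetracycline-induced HEK293 TREx D1 cells, force-coupled to calcium signalling, were dye-loaded with a no-wash calcium kit. Compound was pin-added after a 10 s baseline. Fluorescence was read kinetically at 1 cycle/s for 180 s, with calcium rises flagged as agonism.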
D1 potentiator – enhances dopamine response at the human D1 receptor; P21728; HEK293 TREx D1 cells, calcium flux, dopamine EC20 potentiation; potentiation, % at 10 µM; 360,000 compounds, 0.036% hits; in the data active = potentiation above about 30%
Each line names hits and unclear results; the compound was inactive in the other large screens. Rows were chosen to be rich in hits. Some 4.7% of all compounds tested hit in one or more screens of this group. Cut-off read from the data, not from the text of the source, unless noted: active = activation above about 30%; inactive = the rest.

CN(C)S(=O)(=O)n1cnc([C@@H]2[C@@H]3C(=O)OC[C@@H]3C[C@]23N=CN(Cc2ccccc2)C3=O)c1	none (no result: D1 antag)
CC(C)(C)n1nnnc1C(c1ccncc1)N1CCN(C2CCCCC2)CC1 (centres undefined)	none
Cc1ccc2c(c1)C(=O)OC(C(=O)Nc1ncc(Cc3ccccc3Cl)s1)C2 (centres undefined)	none
Cc1ccc(CNC(=O)C2CCCCN2S(=O)(=O)c2ccc(F)cc2)cc1 (centres undefined)	none
CC1=C(C(=O)Nc2ccc(C)cc2C)C(c2ccc(C(=O)O)cc2)n2nc(SCc3ccccc3)nc2N1 (centres undefined)	D1 antag -59
CCn1c(CNC(=O)C23CC4CC(CC(C4)C2)C3)nnc1SCC(=O)Nc1ccc(C)cc1	none
Cc1ccc(-c2csc3nc[nH]c(=O)c23)cc1C	none
COc1cccc(CC(=O)N2CCN(c3ccccc3[N+](=O)[O-])CC2)c1	D1 antag -39.8
COc1ccc(Cl)cc1NC(=O)CCC(=O)N1CCOc2ccccc21	none
COc1cc(C(=O)N2CC(C)OC(C)C2)c([N+](=O)[O-])cc1OC (centres undefined)	D1 antag -51
O=C(CCCc1nc(-c2ccco2)no1)Nc1ccccc1[N+](=O)[O-]	none
S=C(Nc1ccc(Cl)cc1)NC1CC2CCC(C1)N2Cc1ccccc1 (centres undefined)	D1 antag -43, D1 agonist 52
CCOC(=O)C1CCCN(CCC(=O)Nc2cccc(F)c2)C1 (centres undefined)	none
COc1cc2[nH]c(C(=O)NCCc3ccccc3)cc2c(OC)c1OC	none
C[C@@H]1C[C@H](O)c2cc(Cl)ccc2N1	none
COc1ccc(S(=O)(=O)N2CCNCC2)cc1OC	none
COc1ccc(NC(=O)CN2CCN(c3nc(-c4cccc(OC)c4)cs3)CC2)cc1	D1 antag -37
O=C(Nc1ccc2c(c1)OCO2)C1CC(c2cccc(Br)c2)=NO1 (centres undefined)	D1 antag -38.4
Cc1cc(NC(=O)c2ccc([N+](=O)[O-])cc2Cl)ccc1NC(=O)c1ccco1	none
CC(C)CCOc1cccc(OCC(=O)Nc2ccncc2)c1	D1 antag -31
CC(C)S(=O)(=O)c1csc(NC(=O)Nc2cccc([N+](=O)[O-])c2)c1Cl	D1 antag -33
CC(=O)Nc1ccc(NC(=O)C(Cc2ccccc2)NS(=O)(=O)c2ccc3c(c2)oc(=O)n3C)cc1 (centres undefined)	none
COc1ccc(C(=O)CN2CCN(S(=O)(=O)c3ccc(F)cc3)CC2)cc1	D1 antag -30
COc1ccc(-n2nc3ccc(NC(=O)c4cccc(OCCC(C)C)c4)cc3n2)cc1	TRHR PAM 36
COc1cccc(C(=O)Nc2c3c(nn2-c2ccc(Cl)cc2)CS(=O)(=O)C3)c1	D1 antag -33
O=C(NCC1CCCCC1)c1cccc(-c2ccc(O)cc2)c1	none
Cc1ccc(N2/C(=N/c3nc(C)cc(C)n3)NC(=O)CC2C(=O)O)cc1 (centres undefined)	none
COc1cccc2sc(N3CCN(C(=O)c4ccc([N+](=O)[O-])o4)CC3)nc12	none
CS(=O)(=O)C1=NSC2=NC(=O)/C(=C\c3ccc(OC(=O)c4ccco4)cc3)C(=N)N21	D1 antag -31
Cc1ccc(C(=O)NN2C(=O)c3ccc(S(=O)(=O)c4ccc(C(=O)O)cc4)cc3C2=O)cc1	D1 antag -42.7
O=C(CSc1nnc(CNC(=O)c2ccc(F)cc2)o1)NCCc1ccccc1	none
CCOc1ccc(-c2nc(S(=O)(=O)c3ccccc3)c(N3CCC(C(N)=O)CC3)o2)cc1	none
Oc1sc(C=Nc2ccc(F)cc2)c2ccccc12	D1 agonist 132
CCn1cc(S(=O)(=O)Nc2ccc(C)c(Cl)c2)cn1	none
O=C(COC(=O)CNC(=O)c1ccccc1)Nc1cc(C(F)(F)F)ccc1Cl	none
O=C(Cn1c(=O)oc2ccccc21)Nc1nnc(N2CCCCCC2)s1	TRHR PAM 30
Cc1c(Cl)cccc1NC(=O)CCS(=O)(=O)c1ccc2c(c1)CC(=O)N2C	none
CN(Cc1ccccc1)S(=O)(=O)c1ccc(Cl)nc1	none
CCC1=Nc2cc(C(=O)NC3CCCC3)ccc2Sc2ccc(Cl)cc21	D1 antag -34
C/C(CCc1ccco1)=N\NC(=O)CNc1c(Br)cc(Br)cc1Br	D1 antag -44.0
CC(C)NC(=O)CNc1ccc(C(F)(F)F)cc1[N+](=O)[O-]	D1 antag -30.5
O=C(Nc1ccccc1)c1cnc[nH]1	none
CC(NCC(O)c1ccc([N+](=O)[O-])cc1)C12CC3CC(CC(C3)C1)C2 (centres undefined)	D1 agonist 49.2
Fc1ccc(/C=C2\CCCC3=C2NC(=S)NC3c2ccc(F)cc2)cc1 (centres undefined)	none
COc1ccc(C(=O)Nc2ccc3oc(-c4ccc(F)cc4Cl)nc3c2)cc1	D1 antag -37.6
Cc1cccc(OCC(=O)O/N=C(\N)c2ccc(Cl)cc2)c1	D1 antag -43.5
CCc1ccc(NC(=O)C2CCN(C(=O)[C@@H]3Cc4ccccc4CN3)CC2)cc1	D1 agonist 32
COc1cccc2c1ncc1c(-c3ccc(C)cc3)nn(-c3cccc([N+](=O)[O-])c3)c12	none
Cc1cccc(CN2C(=O)c3ccccc3Sc3ccc(C(=O)NCc4cccs4)cc32)c1	none
Cc1ccc(N2CCN(C(=O)c3cnn(-c4ccc(C)c(C)c4)c3C3CCNCC3)CC2)c(C)c1	D1 agonist 82
COc1ccc(CCn2c(C3CCCCC3)nc3c(c(=O)c4ccccc4n3C)c2=O)cc1OC	none
COc1ccc(C(=O)Nc2ccc(C(=O)N3CCOCC3)cc2)cc1OC	TRHR PAM 32
COc1ccccc1Oc1ccc2c(c1)C(=O)N(c1cccc3ncccc13)C2=O	D1 antag -34.5
CCOc1cccc(C2c3c(oc4cc(C)c(C)cc4c3=O)C(=O)N2c2nc(C)c(C)s2)c1 (centres undefined)	none
COc1ccc([C@]23Cc4ccccc4C(O2)C2=C(CC(C)(C)CC2=O)O3)cc1	none
CCOC(=O)N1CCN(CC(=O)Nc2sc(CC)cc2C(=O)c2ccc(OC)cc2)CC1	D1 antag -31
Cc1ccc(NC(=O)Cn2cc(S(=O)(=O)NC(C)C)c(S(=O)(=O)NC(C)C)c2)cc1Cl	none
CCCOc1ccc(C(=O)CCC(=O)Nc2ccc(N3CCN(C)CC3)cc2)cc1	D1 antag -79
COc1ccccc1NC(=O)CSc1nc(-c2ccccc2F)nc2cc(=O)[nH]n12	none
N#Cc1c(N)n(CCNC(=O)c2cccs2)c2nc3ccccc3nc12	none
O=C(c1ccc([N+](=O)[O-])o1)N1CCN(c2nc3c(Cl)cccc3s2)CC1	D1 antag -34
COc1cc(Cn2ncc3c4sc(C)cc4n(C)c3c2=O)cc(OC)c1	none
N#Cc1ccccc1NC(=O)Cn1cnc2onc(-c3cccc(F)c3)c2c1=O	none
CCC(CO)Nc1ncnc2onc(-c3ccc(F)cc3)c12 (centres undefined)	TRHR PAM 40
C=C1C(=O)C=C2CN(C(=O)c3ccccc3)[C@@](Cc3ccc(F)cc3)(C(=O)OC)[C@@H]12	D1 antag -35, D1 agonist 90
Cc1ccc(O)c(NC(=O)c2nc3nc(C)cc(C(F)F)n3n2)c1	none

Bioassay records: PubChem BioAssay, National Center for Advancing Translational Sciences (NCATS)
